In PubChem BioAssay (NCI) one finds growth data, which are given here for 40 molecules.

Each structure is given as a SMILES string. Values joined by “and” are separate entries in the source; they are usually repeats but may differ in a detail not shown here. Identical values can stand only once. This is part of a sample that, as a whole, favours compounds with a hit. Of some 83,000 tested, about 20% had one in any assay.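 Negative percent growth values reflect cell death: -40 means 40% of the cells present at the start died, and -100 means all died.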 Active and inactive are the calls of the source. Rule for the calls: active = growth percent below 10; inactive = the rest.

This assay concerns MDA-MB-468 breast. Description: NCI-60 one-dose screen, 48 h (100 = growth as untreated, 0 = no growth, -100 = all killed). To be noted: 10 µM unless noted.
Regarding `OC(COCc1ccccc1)COCc1ccccc1`, the growth was 108% (inactive).

As for `O=C(CSc1nnc(-c2cc(-c3ccc(Cl)cc3)nc3ccccc23)n1-c1ccccc1)Nc1ccc(Cl)cc1`, the growth was 110% (inactive).

`C=CCS(C)(=O)=O`: the growth was 95.9% (inactive).

Consider `Cc1ccc(O)c(NC(=O)c2cccc(Nc3ccnc(C(F)(F)F)c3)c2)c1`, for which the growth is 46% (inactive).

As to `O=C(c1ccc(OCCN2CCCCC2)cc1)c1c(-c2ccc(O)cc2)sc2cc(O)ccc12`, the growth is 57.7% (inactive).

For the molecule `CC(=O)Cc1nsc(NC(=O)c2cc(-c3cc(Cl)ccc3Cl)oc2C)n1`, the growth was 100% (inactive).

Turning to `Cn1ccnc1C(=O)/C=C/c1ccc(NC(=O)c2ccc(F)cc2)cc1`, the growth was 11.8% (inactive).

Regarding `Cc1[nH]c(-c2nc3ccccc3[nH]2)c(C)c1C(=O)N1CCc2sccc2C1`, the growth was 70.2% (inactive).

Regarding `O=C(O)COc1ccc2c(=O)c3sc4c(=O)c5ccccc5c(=O)c4c3c(=O)c2c1`, the growth is 26.4% (inactive).

For the molecule `Cc1ccc(Cc2cnc(NC(=O)c3cc(Br)cs3)s2)cc1`, the growth was 30% (inactive).

Consider `COc1ccc(-c2[nH]nc(N)c2-c2cc(OC)c3c(c2)OCO3)cc1`, for which the growth was 33.5% (inactive).

For `OCc1n(Cc2ccc3ccccc3c2)cc[n+]1Cc1ccc2ccccc2c1`, the growth is -29% (active).

`COc1cccc(-c2nc3sccn3c2-c2ccnc(NCCNS(=O)(=O)c3ccc(F)cc3)c2)c1`: the growth was 19.2% (inactive).

In the case of `CC(=O)Oc1c(C)c(OC(C)=O)c2c(c1C(C)=O)OC1CC(=O)C(C(C)=O)=C(O)C21C` (stereo not given), the growth is 90.1% (inactive).

`O=c1c2c([nH]c3ccccc13)CCCC2`: the growth was 88.2% (inactive) and 14.6% (inactive).

On to `NC1=NN=C(N)C1=Cc1cc2ccccc2n2nnnc12`, for which the growth was 94.8% (inactive).

On to `NC(=O)NNC(=O)c1ccccc1`, for which the growth was 110% (inactive).

As for `O=C(Nc1ccc(Br)cc1)c1cc(Br)ccc1O`, the growth is -18.1% (active) and 15% (inactive).

Consider `COc1cc(Cn2c(SCCC(=O)Nc3ccc(F)cc3)nc3ccccc3c2=O)cc(OC)c1OC`, for which the growth is 88.1% (inactive).

As for `O=C(/C=C/c1cc(Cl)ccc1Cl)Nc1ncc(Cc2ccc(Cl)cc2)s1`, the growth is 23.8% (inactive).

`CCO/C=N/C1=C(C#N)C(c2ccc(Cl)cc2)c2c(c3ccccc3n(C)c2=O)O1` (stereo not given): the growth was 54% (inactive).

Consider `C#Cc1cccc(Nc2ncnc3ccc(NC(=O)c4ccccc4)cc23)c1`, for which the growth is -28.5% (active).

For the molecule `CCOC(=O)c1csc(NC(=O)CSc2nc3sc4c(c3c(=O)n2-c2ccc(Cl)cc2)CCCC4)n1`, the growth is 102% (inactive).

For the molecule `C=C(C)[C@@H]1CC[C@]2(C)[C@H](CC[C@@H]3[C@H]4[C@H]5OC[C@@]4(CCC5(C)C)CC[C@]32C)[C@@]1(C)CCCN`, the growth is -68.2% (active).

For `COc1ccc(/C=C2\CN(Cc3cn(CCNc4ccnc5cc(Cl)ccc45)nn3)C/C(=C\c3ccc(OC)c(OC)c3)C2=O)cc1OC`, the growth is -37.7% (active).

Regarding `CC(C)C1=NOC(=O)C1=Cc1cn(-c2ccccc2)nc1-c1cccc([N+](=O)[O-])c1`, the growth was 86.6% (inactive).

Regarding `Cc1cc(=O)n(C(=O)Nc2ccccc2Cl)c2cc(O)ccc12`, the growth was 104% (inactive).

`CCOC(=O)C(=Cc1ccccc1[N+](=O)[O-])C(=O)OCC`: the growth is 34.3% (inactive).

As for `O=C(Oc1ccc(CCl)cc1)c1ccccc1`, the growth was -62.7% (active).

With `Cc1nn(Cc2ccccc2)cc1C(=O)Nc1sc2c(c1C(N)=O)CCC(=O)C2`, the growth was 47.2% (inactive).

Consider `Cc1cc(O)ccc1Sc1ccccc1[N+](=O)[O-]`, for which the growth is 95.3% (inactive).

Turning to `COc1cccc(-c2nc3sccn3c2-c2ccnc(NCCN3CCCN(C)S3(=O)=O)n2)c1`, the growth was 75.6% (inactive).

For the molecule `C[C@@H]1C(=O)N(C[C@@H](Cc2ccccc2)NC(=O)OCc2ccccc2)[C@]1(Cc1ccccc1)C(=O)OCc1ccccc1`, the growth was 26.1% (inactive).

For the molecule `CCOC(=O)/C=C1\SC(=Nc2ccc(C#N)cc2)N(CCN2C(=O)/C(=C/C(=O)OCC)SC2=Nc2ccc(C#N)cc2)C1=O`, the growth is 55.3% (inactive).

As to `O=C1NC(=O)C(c2ccccc2)(c2ccccc2)N1Cc1cn(-c2c3ccccc3nc3ccccc23)nn1`, the growth was 38.2% (inactive).

As for `O=C(Nc1ccc(-c2nc(-c3cccc(OCCN4CCOCC4)c3)c(-c3ccnc(Br)c3)[nH]2)cc1)c1ccccc1`, the growth is -6.35% (active).

For the molecule `Cc1ccc(/C=C/C(=O)c2ccc(-n3cc(CN4CCN(c5cc6c(cc5F)c(=O)c(C(=O)O)cn6C5CC5)CC4)nn3)cc2)cc1`, the growth was 77.1% (inactive).

Turning to `C=C1C(=O)O[C@H]2[C@H]1CC/C(COC(=O)NCCc1ccc(Br)cc1)=C\CC[C@@]1(C)O[C@@H]21`, the growth is 4.63% (active).

In the case of `O=C(Cc1ccc(/C=C/C(=O)c2ncc[nH]2)cc1)Nc1ccccc1`, the growth is 22.2% (inactive).

In the case of `CS(=O)(=O)Nc1ccc(Nc2c3ccccc3nc3cc([N+](=O)[O-])ccc23)cc1`, the growth was -43.3% (active).
